HePTP inh: inhibitors of human HePTP phosphatase; AID 521; P35236; inhibition, % at 20 µM; recombinant HePTP phosphatase activity, OD absorbance; hit rate 0.64% among 110,000; in the data active = inhibition above about 50%;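 note: plate controls were vehicle for no effect and reference inhibitor for full effect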
FXIa mix inh: inhibitors of human coagulation factor XIa, pooled mixtures; purified FXIa, fluorogenic substrate; inhibition, % at 5 µM; hit rate 0.19% among 62,000; P03951;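 note: each value is inhibition by a whole ten-compound pool holding the compound; 0% = enzyme with no mixture and 100% = wells lacking enzyme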
FXIIa inh mix: factor XIIa (human) inhibition, mixture screen; purified FXIIa, fluorogenic substrate, pooled mixtures; P00748; hit rate 0.2% among 62,000; inhibition, % at 5 µM;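 note: 0% = enzyme without compound and 100% = no enzyme blank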
Candida biofilm: kills Candida albicans biofilms; C. albicans biofilm + clotrimazole, Alamar Blue; inhibition, % at 6 µM; hit rate 0.14% among 85,000; AID 834;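 active = inhibition above 20%; inactive = inhibition below 20%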;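 note: preformed 24 hr biofilms exposed to compound for 48 hr; 0% = biofilm without compound and 100% = blank killed by clotrimazole plus chlorhexidine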
TNAP act DEA: human TNAP activation, intermediate phosphate acceptor | P05186 | activation factor at 20 µM | purified TNAP, CDP-star luminescence, 100 mM DEA, 30 min; stronger effect = higher value; scale: 0 levamisole-inhibited, 1 vehicle-only enzyme | AID 813 | 64,000 tested, under 10 active;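 active = activation factor of at least 2 at 20 µM, relative to controls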
D1 allo mod: allosterically modulates the human D1 dopamine receptor; P21728; HEK293 D1, CRE-luciferase, dopamine EC30 potentiation; actives deviate in either direction; B-score at 10 µM; hit rate 5.9% among 58,000; AID 641;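 active = luminescence count or its row- and column-corrected plate score outside the 99.7% band of the plate's sample wells, on either side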
Target sequence (P21728 whole entry, looked up): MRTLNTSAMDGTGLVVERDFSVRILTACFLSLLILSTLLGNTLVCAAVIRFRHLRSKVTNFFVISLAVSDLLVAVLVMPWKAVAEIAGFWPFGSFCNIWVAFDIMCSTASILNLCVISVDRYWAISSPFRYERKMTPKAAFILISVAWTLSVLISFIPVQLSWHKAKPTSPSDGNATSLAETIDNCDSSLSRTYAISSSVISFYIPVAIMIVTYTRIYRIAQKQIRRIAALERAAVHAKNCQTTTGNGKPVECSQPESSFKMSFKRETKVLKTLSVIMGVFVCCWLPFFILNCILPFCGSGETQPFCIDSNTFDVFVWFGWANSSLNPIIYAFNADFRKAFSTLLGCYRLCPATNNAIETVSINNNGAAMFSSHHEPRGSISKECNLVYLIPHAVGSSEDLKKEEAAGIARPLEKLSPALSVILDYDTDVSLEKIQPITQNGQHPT
D1 PAM confirm: D1 receptor (human) allosteric modulation, confirmed; HEK293 D1 CRE-luciferase, dopamine EC30 potentiation; stronger effect = higher value; luminescence at 10 µM; hit rate 88% among 2,200; shares compounds with D1 allo mod; AID 642;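 active = luminescence in either of two replicates above the same-plate mean plus 3 SD of the low-dose dopamine control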
D1 no dopamine: activates D1 CRE-luciferase signal without dopamine present | AID 646 | hit rate 0.8% among 1,900 | HEK293 D1 CRE-luciferase, luminescence, no dopamine; stronger effect = higher value | luminescence at 10 µM | shares compounds with D1 allo mod; in the data active = luminescence above about 3900
Isoprot counter: alters isoproterenol CRE-luciferase response in HEK293 cells; shares compounds with D1 allo mod; HEK293 D1 CRE-luciferase, isoproterenol EC30 counter-screen; stronger effect = higher value; luminescence at 10 µM; hit rate 63% among 2,200; AID 647;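 active = luminescence in either replicate above plate mean of wells with a partly effective reference agonist dose plus 3 SD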;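 note: isoproterenol raises cAMP through native beta-adrenoceptor Gs so signal bypasses D1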
Active calls of the source: *. Only a selection was taken, and hits are over-represented in it overall. Cut-off read from the data, not from the text of the source, unless noted: active = inhibition above about 20% (passing the limit was not always enough); inactive = the rest.

How did N#Cc1ccccc1Cn1c(=O)n(Cc2ccc(C(=O)NCc3ccco3)cc2)c(=O)c2sccc21 do in these assays?
HePTP inh: 14; FXIa mix inh: 22; FXIIa inh mix: -1; TNAP act DEA: 0.8; D1 allo mod: 16*; D1 PAM confirm: 10644*; D1 no dopamine: 1632; Isoprot counter: 3284*

How did Nc1nc(-c2ccco2)nc(N2CCCCC2)n1 do in these assays?
HePTP inh: 5; FXIa mix inh: 3; FXIIa inh mix: 7; TNAP act DEA: 1; D1 allo mod: 10*; D1 PAM confirm: 14860*; Isoprot counter: 2796*

How did CC(=O)NC1Sc2ccccc2N=C1c1ccccc1 (stereo unspecified) do in these assays?
HePTP inh: -4; FXIa mix inh: 9; FXIIa inh mix: 1; Candida biofilm: 5; TNAP act DEA: 1; D1 allo mod: 6.1*; D1 PAM confirm: 7472*; Isoprot counter: 2900

What do the screens show for `COc1ccc(OC)c(NC2c3ncccc3C(=O)N2Cc2ccco2)c1` (stereo unspecified)?
HePTP inh: 1; FXIa mix inh: -2; FXIIa inh mix: 9; Candida biofilm: 3; TNAP act DEA: 0.9; D1 allo mod: 8.7*; D1 PAM confirm: 11124*; Isoprot counter: 3236*

How did Cc1cc(C)n2nc(SC(C)C(=O)NCc3ccco3)nc2n1 (stereo unspecified) do in these assays?
HePTP inh: 5; FXIa mix inh: 4; FXIIa inh mix: 4; Candida biofilm: 9; TNAP act DEA: 0.9; D1 allo mod: 7.1*; D1 PAM confirm: 6820; D1 no dopamine: 1844; Isoprot counter: 2388

How did CCn1c(=O)cc(C(=O)OC)sc1=Nc1ccc(F)c(F)c1 do in these assays?
HePTP inh: 6; FXIa mix inh: 9; FXIIa inh mix: 5; Candida biofilm: 8; TNAP act DEA: 0.9; D1 allo mod: 11*; D1 PAM confirm: 23240*; D1 no dopamine: 1624; Isoprot counter: 5172*

Results for CCOC(=O)C(CCC(=O)CC(C)C)C(C)=O (stereo unspecified) ?
HePTP inh: -6

Results for Brc1cccc(C=NN2CCN(Cc3ccccc3)CC2)c1 ?
HePTP inh: 3

What do the screens show for `COc1cccc(C2CC(c3ccc(C)cc3)Nc3nc(N)nn32)c1` (stereo unspecified)?
HePTP inh: -6; FXIa mix inh: 6; FXIIa inh mix: 3; Candida biofilm: 2; TNAP act DEA: 0.9; D1 allo mod: 0.64

How did CCn1cc(C(=O)OCC(=O)NCc2ccc3c(c2)OCO3)c(=O)c2ccc(C)nc21 do in these assays?
HePTP inh: 15; FXIa mix inh: 5; FXIIa inh mix: 1; Candida biofilm: 8; TNAP act DEA: 0.9; D1 allo mod: 2.7*; D1 PAM confirm: 8368*; D1 no dopamine: 1576; Isoprot counter: 3148*

What do the screens show for `Oc1c(Cl)cc(Cl)cc1/C=N/N=C/c1cc(Cl)cc(Cl)c1O`?
HePTP inh: 3

Results for COc1cc(N=Cc2c(O)n(-c3ccc(Cl)cc3)c(=O)[nH]c2=O)cc(OC)c1 ?
HePTP inh: 7

How did CCCn1c(=O)c2ccccc2n2c(SCCOc3ccccc3)nnc12 do in these assays?
HePTP inh: 3; FXIa mix inh: -6; FXIIa inh mix: 1; Candida biofilm: 5; TNAP act DEA: 0.9; D1 allo mod: 4.7*; D1 PAM confirm: 10356*; Isoprot counter: 2300

How did Cc1ccc(-c2[nH]nc3c2C(c2ccoc2)C(C#N)=C(N)O3)cc1C (stereo unspecified) do in these assays?
HePTP inh: 2; FXIa mix inh: 0; FXIIa inh mix: -13; Candida biofilm: 3; TNAP act DEA: 0.8; D1 allo mod: 11*; D1 PAM confirm: 18284*; D1 no dopamine: 1340; Isoprot counter: 4760*

Results for Cc1c(Cl)cccc1N=C1NC(=O)/C(=C/c2cccc(O)c2)S1 ?
HePTP inh: 6

Bioassay records from PubChem.
